Screening results as filed in PubChem BioAssay.
An excerpt weighted towards active compounds, which were near 6.3% of everything screened.
tim23-1 inh: tim23-1 yeast growth inhibition. inhibition, % at 20 µM. S. cerevisiae tim23-1 growth, BacTiter-Glo luminescence, 24 h. 1.3% of 330,000 active;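 active = growth inhibition of the mutant yeast at or above 50%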;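 also: temperature-sensitive mutant grown at 25 °C; plate controls were DMSO-treated mutant yeast for no effect and medium wells lacking yeast for full effect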
Mdm2-MdmX inh: inhibitors of human Mdm2/MdmX interaction; SaOS-2 split-luciferase Mdm2/MdmX complementation, luminescence; AID 485346; O15151+Q00987; 3% of 330,000 active; inhibition, % at 8 µM;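 active = inhibition of at least 50% at 8 µM in the primary screen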
Target sequence (O15151 whole entry, looked up): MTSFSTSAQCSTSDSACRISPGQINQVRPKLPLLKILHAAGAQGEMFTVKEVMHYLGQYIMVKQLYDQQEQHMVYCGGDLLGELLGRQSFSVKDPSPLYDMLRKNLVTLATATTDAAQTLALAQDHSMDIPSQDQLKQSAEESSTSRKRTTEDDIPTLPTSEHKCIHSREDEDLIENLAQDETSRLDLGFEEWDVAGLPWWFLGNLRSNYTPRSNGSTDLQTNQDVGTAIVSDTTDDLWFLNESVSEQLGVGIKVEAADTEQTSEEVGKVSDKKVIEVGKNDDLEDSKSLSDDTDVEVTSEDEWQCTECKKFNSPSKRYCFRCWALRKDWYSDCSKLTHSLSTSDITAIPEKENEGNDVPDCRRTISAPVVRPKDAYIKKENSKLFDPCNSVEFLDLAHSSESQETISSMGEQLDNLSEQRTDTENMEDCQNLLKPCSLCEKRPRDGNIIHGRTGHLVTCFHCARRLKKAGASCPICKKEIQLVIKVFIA
Target sequence (Q00987 whole entry, looked up): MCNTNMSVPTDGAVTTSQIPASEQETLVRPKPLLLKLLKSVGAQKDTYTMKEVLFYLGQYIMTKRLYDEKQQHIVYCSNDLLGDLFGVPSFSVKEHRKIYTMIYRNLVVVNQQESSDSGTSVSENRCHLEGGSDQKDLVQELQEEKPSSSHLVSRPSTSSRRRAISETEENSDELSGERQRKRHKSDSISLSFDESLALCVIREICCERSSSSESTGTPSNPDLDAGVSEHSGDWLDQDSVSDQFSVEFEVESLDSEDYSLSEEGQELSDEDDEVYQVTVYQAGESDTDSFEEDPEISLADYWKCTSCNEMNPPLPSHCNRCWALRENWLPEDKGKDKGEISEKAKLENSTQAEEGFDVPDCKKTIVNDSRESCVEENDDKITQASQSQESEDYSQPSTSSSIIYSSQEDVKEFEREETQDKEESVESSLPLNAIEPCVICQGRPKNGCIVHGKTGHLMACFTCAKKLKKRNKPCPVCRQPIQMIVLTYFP
TIM10 inh: growth inhibitors of TIM10 yeast strain; 1.4% of 330,000 active; inhibition, % at 10 µM; S. cerevisiae TIM10 strain growth, BacTiter-Glo luminescence, 24 h;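 active = inhibition of 40% or more at the single tested concentration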;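 also: wild-type TIM10 isogenic control strain grown at permissive 25 °C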
tim10-1 inh: growth inhibitors of tim10-1 mutant yeast; AID 463190; 2.2% of 330,000 active; S. cerevisiae tim10-1 ts strain growth, BacTiter-Glo, 24 h; inhibition, % at 20 µM;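 active = inhibition of at least 40%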;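 also: mutant grown at 25 °C; 0% = DMSO wells with yeast and 100% = wells holding no yeast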
MPTP block: inhibitors of mitochondrial permeability transition pore; 1.4% of 360,000 active; isolated mouse mitochondria, Ca2+ swelling absorbance, 30 min; inhibition, % at 10 µM;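 active = inhibition of 50% or more, scaled per plate between neutral and stimulator controls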;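 also: 0% = DMSO wells given calcium and 100% = 1 mM EGTA wells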
tim10-1 conf: confirmation of tim10-1 mutant yeast growth inhibitors | shares compounds with tim10-1 inh | S. cerevisiae tim10-1 ts strain growth, BacTiter-Glo, 24 h | inhibition, % at 20 µM | 56% of 7,400 active | AID 463213;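 active = inhibition of yeast growth at or above a set limit in either of two repeat tests at 20 µM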;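 also: tim10-1 mutant grown at permissive 25 °C to find synthetic lethal compounds; 0% = DMSO yeast wells and 100% = medium wells without yeast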
The depositor's hits bear a star; · = no result shown.

SMILES | tim23-1 inh | Mdm2-MdmX inh | TIM10 inh | tim10-1 inh | MPTP block | tim10-1 conf
C=CCNC(=O)/C(C#N)=C/c1ccc2c(c1)OCCO2 | 30 | 14 | 4 | 43* | 0 | 26
CC(C)Cn1c2c(c(O)c(C(=O)Nc3ccc(F)cc3)c1=O)CCCC2 | 12 | 10 | -2 | 22 | -1 | ·
CCn1c(SCc2cccc(C)c2)nnc1-c1ccc(C)cc1 | 44 | 14 | 22 | 47* | -1 | 30*
CCN(C(=O)CSc1ncccc1C(=O)OC(C)C)c1cccc(C)c1 | 42 | 1 | 15 | 42* | -1 | 21
Cc1csc(N/N=C/c2ccc(O)c([N+](=O)[O-])c2)n1 | 40 | -12 | 30 | 51* | 4 | 33*
Cc1ccc2c(CC(=O)Nc3ccc4nc(N5CCOCC5)sc4c3)coc2c1 | · | · | · | · | 1 | ·
COc1cc(C(=O)N(C)C2CCCCC2)cc(OC)c1OC | · | · | · | · | -2 | ·
COc1ccc(CC(=O)OCC(=O)NC(=O)NC23CC4CC(CC(C4)C2)C3)cc1 | 36 | -16 | 30 | 40* | 5 | 12
COC(=O)C1=C(C)NC(C)=C(C(=O)OC)C1C(=O)OCC(=O)NC1CCCCC1C (stereo unspecified) | · | · | · | · | -2 | ·
Cc1occc1C(=O)Nc1sc2c(c1C(N)=O)CCCCC2 | 28 | -59 | 39 | 48* | 1 | 23
O=C(Nc1nc(-c2cc(F)ccc2F)cs1)C1=NN(c2ccccc2)C(=O)CC1 | 17 | 21 | 38 | 45* | 1 | 26
N#Cc1c(N2CCCCC2)nc(N)c2c(N)nc3c(c12)CC(c1ccccc1)O3 (stereo unspecified) | 16 | 12 | 32 | 41* | -3 | 10
Cc1cccc(C)c1NC(=O)C(c1ccc(Cl)cc1Cl)N1CCCCC1 (stereo unspecified) | -3 | 45 | 18 | 42* | -1 | 23
CN(C)C1CN(Cc2cn(Cc3ccc(C(F)(F)F)cc3)nn2)S(=O)(=O)C1 (stereo unspecified) | · | · | · | · | 0 | ·
O=C(Nc1ccc2nsnc2c1)N1CCCCC1 | 5 | 1 | 6 | -4 | -1 | ·
CCCCc1ccc(NS(=O)(=O)c2cccs2)cc1 | 41 | 18 | 33 | 41* | -2 | 17
CC(=O)Nc1sc(N/N=C/c2ccc(O)cc2)nc1-c1ccc(C)cc1 | 14 | 3 | 30 | 3 | 1 | ·
COc1ccc(CC(=O)NCCc2ccc(Cl)cc2Cl)cc1 | 28 | 11 | -21 | 40* | 1 | 17
Cc1nc2c(-c3ccccc3)c(C)nn2c(C)c1CCC(=O)NCc1ccco1 | 6 | -11 | -3 | 8 | -1 | ·
O=C(CCl)N1CCN(S(=O)(=O)c2ccc3ccccc3c2)CC1 | 42 | 49 | 33 | 40* | -1 | 33*
CC1(C(=O)NC2CCN(Cc3ccccc3)CC2)CCN1Cc1ccc2ccccc2c1 (stereo unspecified) | · | · | · | · | 1 | ·
COc1cccc(N2C(=O)C(c3ccccc3)=C(c3nc4ccccc4s3)C2NC(C)=O)c1 (stereo unspecified) | 19 | -13 | 39 | 49* | 1 | 42*
Cc1ccc(NC(=S)Nc2cccc3ccccc23)cc1 | 16 | -4 | 6 | 37 | 2 | ·
COc1cc(C2C=C(Nc3ccccc3)C(=O)N2c2ccccc2)ccc1O (stereo unspecified) | 21 | 27 | 19 | 42* | -5 | 11
Cc1cc(C)n2nc(SCc3c(F)cccc3Cl)nc2n1 | 42 | -4 | 26 | 48* | 0 | 33*
SMILES | tim23-1 inh | Mdm2-MdmX inh | TIM10 inh | tim10-1 inh | MPTP block | tim10-1 conf
CCn1c(-c2csc3c2CCC(C)C3)n[nH]c1=S (stereo unspecified) | 45 | -1 | 24 | 48* | 3 | 14
CNc1sc(C(=O)c2cccs2)c(N)c1-c1nc2ccccc2s1 | 45 | -27 | 31 | 48* | 3 | 48*
COc1ccccc1-c1csc(C(O)c2ccc(F)c(F)c2)n1 (stereo unspecified) | · | · | · | · | 0 | ·
Cc1sc(N)nc1-c1c(C)n(C)c2ccccc12 | 5 | 8 | 6 | 68* | 0 | -9
Cc1ccc(C)c(C(O)c2ncc(-c3ccc4ccccc4c3)[nH]2)c1 (stereo unspecified) | · | · | · | · | 4 | ·
CN(C(=S)NC1CCCCC1)C1(c2ccccc2Cl)CCCCC1=O (stereo unspecified) | 42 | 21 | 27 | 46* | 2 | 35*
CSc1ccc(/C=C/C(=O)OCC(=O)NC2CCCCCC2)cc1 | · | · | · | · | 0 | ·
CCOc1ccc(N=c2cc(-c3ccc(OC)cc3)oc3ccccc23)cc1 | 41 | 34 | 29 | 15 | 37 | ·
CCn1c(C)cc(O)c(C(=O)Nc2cccc(Cl)c2)c1=O | 15 | 34 | -3 | 45* | 2 | 7
CCCCC[C@@H](C)N1C[C@@H](COCc2ccccc2)Oc2cc(N3CC[C@H](N(C)C)C3)ccc2S1(=O)=O | · | · | · | · | 3 | ·
CC(NC(=O)Cn1nc(C(=O)O)c2ccccc2c1=O)C12CC3CC(CC(C3)C1)C2 (stereo unspecified) | 21 | 19 | 12 | 25 | -2 | ·
Nc1ccccc1Nc1cc(-c2cccc(Cl)c2)nn1-c1ccccc1 | 38 | -19 | 26 | 40* | -14 | 34*
CCc1cc(-c2n[nH]c(=S)n2-c2ccccc2C)cs1 | 35 | 13 | 22 | 42* | -12 | 35*
COc1ccc(CCNC(=O)NC23CC4CC(CC(C4)C2)C3)cc1 | 38 | -8 | 24 | 45* | 3 | 35*
O=C(c1ccc(Cl)cc1)c1cccc(O)c1 | · | · | · | · | 1 | ·
O=c1[nH]c2ccc(NC(=S)Nc3ccccc3)cc2[nH]1 | 25 | -2 | 10 | 18 | -1 | ·
CN(C)c1ccnc2sc(C(=O)NCc3ccccc3)c(N)c12 | -2 | -14 | -448 | -38 | -1 | ·
CCOC(=O)N1CCN(S(=O)(=O)c2ccc(C(=O)N(CCN(C)C)c3nc4ccc(CC)cc4s3)cc2)CC1 | 8 | 25 | 7 | 31 | 0 | ·
CC1CCC/C(=N\NC(=S)NCc2ccccc2)C1 (stereo unspecified) | 35 | -13 | 28 | 41* | 0 | 32*
Nc1cc(-c2cccc(Br)c2)nn1Cc1ccccc1 | 34 | -2 | 18 | 46* | 0 | 18
O=C(C[C@@H]1C/C=C\C[C@H](Cc2ccc(F)cc2)C(=O)OCCNC1=O)N[C@H](CO)Cc1ccccc1 | -3 | -27 | 2 | -4 | 0 | ·
Cc1ccc(NC(=O)C2(C)CCN2C(=O)C2CCCCC2)cc1C (stereo unspecified) | · | · | · | · | 0 | ·
